Measured values as given in ChEMBL document CHEMBL1961873, “Compounds: GSK PKIS; Assays: Nanosyn kinase panel” (2012).

These compounds were tested against Tyrosine-protein kinase Fes/Fps (Homo sapiens) (UniProt P07332). Details: at 1 µM.
Chain of Tyrosine-protein kinase Fes/Fps (Homo sapiens) (P07332 whole entry): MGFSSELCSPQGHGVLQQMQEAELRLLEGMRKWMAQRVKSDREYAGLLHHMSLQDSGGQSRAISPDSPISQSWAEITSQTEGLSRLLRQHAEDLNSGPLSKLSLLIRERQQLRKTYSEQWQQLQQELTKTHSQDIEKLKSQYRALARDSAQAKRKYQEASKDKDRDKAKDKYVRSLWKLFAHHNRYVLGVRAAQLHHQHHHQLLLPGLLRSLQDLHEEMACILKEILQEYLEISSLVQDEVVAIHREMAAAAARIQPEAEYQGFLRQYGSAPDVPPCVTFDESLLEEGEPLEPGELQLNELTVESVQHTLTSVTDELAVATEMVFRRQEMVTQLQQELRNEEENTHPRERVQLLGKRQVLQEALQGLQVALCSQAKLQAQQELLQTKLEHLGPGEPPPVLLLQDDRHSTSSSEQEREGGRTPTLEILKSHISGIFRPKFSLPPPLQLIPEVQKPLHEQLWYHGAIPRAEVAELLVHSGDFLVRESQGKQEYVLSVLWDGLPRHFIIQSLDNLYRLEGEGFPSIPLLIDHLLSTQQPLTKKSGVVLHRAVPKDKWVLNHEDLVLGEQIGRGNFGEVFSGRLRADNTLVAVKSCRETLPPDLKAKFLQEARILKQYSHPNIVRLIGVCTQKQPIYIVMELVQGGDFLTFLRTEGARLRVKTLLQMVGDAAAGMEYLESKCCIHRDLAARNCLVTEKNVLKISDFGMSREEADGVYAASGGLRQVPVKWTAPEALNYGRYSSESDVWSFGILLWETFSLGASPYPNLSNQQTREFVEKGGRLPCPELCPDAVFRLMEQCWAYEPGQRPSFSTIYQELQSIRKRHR

Structure (SMILES) | inhibition
Nc1nc(-c2ccccn2)c(-c2ccc3ncccc3n2)s1 | 3.07%
Fc1cccc(COc2ccc(Nc3ncnc4cc(-c5ccc[nH]5)sc34)cc2Cl)c1 | 1.5%
COc1cccc(-n2ncc3c(N/N=C/c4cccc(F)c4)ncnc32)c1 | 0.83%
CCn1c(-c2nonc2N)nc2c(C#CC(C)(C)O)nc(OC[C@@H](N)c3ccccc3)cc21 | 5.13%
COc1ccc(-c2coc3ncnc(N)c23)cc1 | 5.04%
Cc1cccc(-c2n[nH]cc2-c2ccc3ncccc3n2)n1 | -0.18%
Nc1ncnc2occ(-c3ccc(NC(=O)Nc4cc(C(F)(F)F)cc(C(F)(F)F)c4)cc3)c12 | 4.84%
[O-][S+]1CCN(Cc2ccc(-c3ccc4ncnc(Nc5ccc(OCc6ccccc6)c(F)c5)c4c3)o2)CC1 | 3.4%
Nc1nc(-c2ccc3c(c2)C(=Cc2cc(Br)c(O)c(Br)c2)C(=O)N3)cs1 | -3.65%
CC1=C(C(=O)Nc2ccc3[nH]ncc3c2)C(c2ccc3ccccc3c2)CC(=O)N1 (stereo unspecified) | 2.99%
CS(=O)(=O)CCNCc1ccc(-c2ccc3ncnc(Nc4ccc(OCc5ccccc5)c(Cl)c4)c3c2)o1 | 0.08%
c1cnn2ncc(-c3ccnc(Nc4ccc5c(c4)OCCO5)n3)c2c1 | 48%
CN1CCC(C(=O)Nc2n[nH]c3nnc(-c4ccccc4)cc23)CC1 | 3.43%
Cn1cc(C=C2C(=O)Nc3cccnc32)c2ccccc21 | 2.19%
Cc1nnc(-c2ccc(C)c(-c3ccc(C(=O)Nc4cccc(C#N)c4)cc3)c2)o1 | 2.11%
CNC(=O)c1cncc(/C=C/c2c(Cl)cccc2Cl)c1 | 4.62%
N#Cc1c(NC(=O)c2cccc3ccccc23)sc2c1CCCC2 | 2.36%

Structure (SMILES) | inhibition
CCn1c(-c2nonc2N)nc2cnc(Oc3cccc(NC(=O)c4ccc(OCCN5CCOCC5)cc4)c3)cc21 | 2.83%
COc1ccccc1Nc1ncc(-c2ccccc2)o1 | 3.85%
COc1ccc(COc2ccc(Cc3cnc(N)nc3N)cc2OC)cc1 | 2.24%
CS(=O)(=O)Nc1ccc(N/C=C2\C(=O)Nc3ccccc32)cc1 | -1.95%
CC1=C(C(=O)Nc2ccc3[nH]ncc3c2)C(c2ccc(Cl)c(Cl)c2)CC(=O)N1 (stereo unspecified) | 2.35%
COc1cc2ncn(-c3cc(O[C@@H](C)c4ccccc4Cl)c(C(N)=O)s3)c2cc1OC | 2.83%
NS(=O)(=O)c1cccc(-c2ccc3c(NC(=O)C4CC4)n[nH]c3c2)c1 | -4%
Nc1ncnc2occ(-c3ccc(NC(=O)Nc4cccc(C(F)(F)F)c4)cc3)c12 | 4.91%
CS(=O)(=O)CCNCc1ccc(-c2ccc3ncnc(Nc4ccc(OCc5cccc(F)c5)c(C(F)(F)F)c4)c3c2)o1 | 2.85%
O=C1Nc2ccc(C(=O)c3ccco3)cc2C1=Cc1cc(Cl)c(O)c(Cl)c1 | 2.89%
COc1cc2c(cc1Nc1nc(N3CCc4ccccc43)c3cc[nH]c3n1)N(C(=O)CN(C)C)CC2 | 62.3%
CCc1cccc(NC(=O)Nc2ccc(Oc3ccc4nc(NC(=O)OC)[nH]c4c3)cc2)c1 | 0.62%
CCN1CCC(CC(=O)Nc2n[nH]c3nc(-c4cccs4)c(Br)cc23)CC1 | -4.54%
Cc1ccc(NC(=O)c2ccnc(N3CCCC3)c2)cc1-c1ccc(C(=O)NCC2CC2)cc1 | 5.19%
CCn1c(-c2nonc2N)nc2c(C#CC(C)(C)O)nc(CN3CCCC3)cc21 | -0.58%
COc1cc(C)c(NC(=O)CN(C)C)cc1Nc1nc(Nc2cccc(F)c2C(N)=O)c2cc[nH]c2n1 | 89%

Each compound was assayed against Fibroblast growth factor receptor 1 (Homo sapiens) (UniProt P11362). Details: at 0.1 µM.
Chain of Fibroblast growth factor receptor 1 (Homo sapiens) (P11362 22-822 limits assumed): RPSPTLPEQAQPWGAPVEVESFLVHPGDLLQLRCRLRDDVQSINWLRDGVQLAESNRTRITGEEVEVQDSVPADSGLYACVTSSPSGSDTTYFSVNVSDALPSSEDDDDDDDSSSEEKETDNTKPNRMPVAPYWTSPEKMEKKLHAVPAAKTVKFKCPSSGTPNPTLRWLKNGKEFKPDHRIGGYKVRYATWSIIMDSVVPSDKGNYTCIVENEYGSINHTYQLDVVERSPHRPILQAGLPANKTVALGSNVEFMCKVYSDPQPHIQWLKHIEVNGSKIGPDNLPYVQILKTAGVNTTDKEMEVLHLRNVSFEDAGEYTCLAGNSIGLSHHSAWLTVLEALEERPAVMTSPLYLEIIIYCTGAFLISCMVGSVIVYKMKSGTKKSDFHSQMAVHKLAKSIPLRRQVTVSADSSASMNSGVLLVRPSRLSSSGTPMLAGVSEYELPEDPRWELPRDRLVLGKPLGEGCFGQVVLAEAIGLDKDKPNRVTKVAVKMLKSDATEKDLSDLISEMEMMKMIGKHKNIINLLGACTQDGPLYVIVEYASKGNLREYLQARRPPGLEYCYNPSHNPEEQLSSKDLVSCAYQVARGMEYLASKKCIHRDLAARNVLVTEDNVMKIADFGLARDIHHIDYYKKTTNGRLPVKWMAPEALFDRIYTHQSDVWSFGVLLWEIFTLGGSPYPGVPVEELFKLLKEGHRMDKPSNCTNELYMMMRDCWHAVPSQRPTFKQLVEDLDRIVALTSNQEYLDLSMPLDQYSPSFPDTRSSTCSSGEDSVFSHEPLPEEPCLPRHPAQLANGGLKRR

Structure (SMILES) | inhibition
Nc1nc(-c2ccccn2)c(-c2ccc3ncccc3n2)s1 | 7%
Fc1cccc(COc2ccc(Nc3ncnc4cc(-c5ccc[nH]5)sc34)cc2Cl)c1 | -1.92%
COc1cccc(-n2ncc3c(N/N=C/c4cccc(F)c4)ncnc32)c1 | -2.97%
CCn1c(-c2nonc2N)nc2c(C#CC(C)(C)O)nc(OC[C@@H](N)c3ccccc3)cc21 | -3.47%
COc1ccc(-c2coc3ncnc(N)c23)cc1 | 3.15%
Cc1cccc(-c2n[nH]cc2-c2ccc3ncccc3n2)n1 | -0.21%
Nc1ncnc2occ(-c3ccc(NC(=O)Nc4cc(C(F)(F)F)cc(C(F)(F)F)c4)cc3)c12 | 9.08%
[O-][S+]1CCN(Cc2ccc(-c3ccc4ncnc(Nc5ccc(OCc6ccccc6)c(F)c5)c4c3)o2)CC1 | 2.71%
Nc1nc(-c2ccc3c(c2)C(=Cc2cc(Br)c(O)c(Br)c2)C(=O)N3)cs1 | -5.75%
CC1=C(C(=O)Nc2ccc3[nH]ncc3c2)C(c2ccc3ccccc3c2)CC(=O)N1 (stereo unspecified) | 1.46%
CS(=O)(=O)CCNCc1ccc(-c2ccc3ncnc(Nc4ccc(OCc5ccccc5)c(Cl)c4)c3c2)o1 | 0.78%
c1cnn2ncc(-c3ccnc(Nc4ccc5c(c4)OCCO5)n3)c2c1 | 5.77%
CN1CCC(C(=O)Nc2n[nH]c3nnc(-c4ccccc4)cc23)CC1 | 5.69%
Cn1cc(C=C2C(=O)Nc3cccnc32)c2ccccc21 | 6.57%
Cc1nnc(-c2ccc(C)c(-c3ccc(C(=O)Nc4cccc(C#N)c4)cc3)c2)o1 | -1.37%
CNC(=O)c1cncc(/C=C/c2c(Cl)cccc2Cl)c1 | 1.94%
N#Cc1c(NC(=O)c2cccc3ccccc23)sc2c1CCCC2 | 0.22%

Structure (SMILES) | inhibition
CCn1c(-c2nonc2N)nc2cnc(Oc3cccc(NC(=O)c4ccc(OCCN5CCOCC5)cc4)c3)cc21 | 1.76%
COc1ccccc1Nc1ncc(-c2ccccc2)o1 | 8.72%
COc1ccc(COc2ccc(Cc3cnc(N)nc3N)cc2OC)cc1 | 1.78%
CS(=O)(=O)Nc1ccc(N/C=C2\C(=O)Nc3ccccc32)cc1 | -1.9%
CC1=C(C(=O)Nc2ccc3[nH]ncc3c2)C(c2ccc(Cl)c(Cl)c2)CC(=O)N1 (stereo unspecified) | 0.69%
COc1cc2ncn(-c3cc(O[C@@H](C)c4ccccc4Cl)c(C(N)=O)s3)c2cc1OC | 2.01%
NS(=O)(=O)c1cccc(-c2ccc3c(NC(=O)C4CC4)n[nH]c3c2)c1 | 0.33%
Nc1ncnc2occ(-c3ccc(NC(=O)Nc4cccc(C(F)(F)F)c4)cc3)c12 | 8.01%
CS(=O)(=O)CCNCc1ccc(-c2ccc3ncnc(Nc4ccc(OCc5cccc(F)c5)c(C(F)(F)F)c4)c3c2)o1 | -1.13%
O=C1Nc2ccc(C(=O)c3ccco3)cc2C1=Cc1cc(Cl)c(O)c(Cl)c1 | 3.35%
COc1cc2c(cc1Nc1nc(N3CCc4ccccc43)c3cc[nH]c3n1)N(C(=O)CN(C)C)CC2 | 2.98%
CCc1cccc(NC(=O)Nc2ccc(Oc3ccc4nc(NC(=O)OC)[nH]c4c3)cc2)c1 | -3.46%
CCN1CCC(CC(=O)Nc2n[nH]c3nc(-c4cccs4)c(Br)cc23)CC1 | -3.02%
Cc1ccc(NC(=O)c2ccnc(N3CCCC3)c2)cc1-c1ccc(C(=O)NCC2CC2)cc1 | -1.44%
CCn1c(-c2nonc2N)nc2c(C#CC(C)(C)O)nc(CN3CCCC3)cc21 | -3.25%
COc1cc(C)c(NC(=O)CN(C)C)cc1Nc1nc(Nc2cccc(F)c2C(N)=O)c2cc[nH]c2n1 | 0.49%
